In all, about 65,000 compounds went through this assay and about 2,100 (3.2%) showed an effect of 50% or more. The median lay at about -52%. The sample holds strong results, similar compounds and a random draw of the others, so the mix is not that of the screen.
test system: Plasmodium falciparum; test: Screen against P. falciparum Asexual Blood Stage (ABS), at 5uM; assay type: functional, Dd2; conditions: tested at 5 uM

Row | Structure (SMILES) | INHIBITION
1 | Cc1cnn(CC2CCCN2C(=O)Cc2ccc3c(c2)CCO3)c1 (stereo not given) | -48.8%
2 | Cc1nn(C)cc1-c1ccnc(N(C)Cc2noc(C(C)C)n2)n1 | -32.2%
3 | Cc1noc(C)c1CN1CC[C@@H](OCC2CC2)[C@@H](Cc2ccccc2)C1 | 26.2%
4 | Clc1cccc(Cl)c1CN(CCCN1CCOCC1)Cc1cccnc1 | -6.41%
5 | COc1c(CNC2CCCc3ccccc32)c(C)nn1C (stereo not given) | 3.18%
6 | COCCN1C[C@@H]2[C@@H](OC)CCN(Cc3cccs3)[C@@H]2C1 | 66.1%
7 | COCCO[C@@H]1CCN(Cc2csc(C)n2)[C@H]1Cc1ccccc1 | 65.8%
8 | CN1CCCC1c1cc2cccnc2n1Cc1ccc(F)cc1 (stereo not given) | 69.9%
9 | CN(C)[C@@H]1CCN(S(=O)(=O)c2cn(C)cn2)[C@H]1Cc1cccnc1 | -57.5%
10 | Cc1cc(-c2c[nH]nc2C2CCCCN2C(=O)c2ccccc2)on1 (stereo not given) | -6.99%
11 | CN1CCc2nc(C3CCCN(C(=O)CC(C)(C)C)C3)ncc2C1 (stereo not given) | -102%
12 | COc1cc(Oc2ccc(C(N)=O)cn2)ccc1CN1CCCC1 | -42.6%
13 | C[C@@H]1CN(CCOc2ccc(Cl)cc2)CC[C@@]1(O)C1CCOCC1 | -28.8%
14 | Cn1cc(C2CCCN2Cc2csc(Cc3ccccc3)n2)cn1 (stereo not given) | 13.8%
15 | COCCN1CCO[C@@H]2CN(C(=O)Cc3ccc(F)cc3)CC[C@@H]2C1 | 12%
16 | CN(Cc1cccnc1)[C@@H]1CN(Cc2ccccn2)[C@@H]2CCCO[C@H]12 | 50.8%
17 | Cc1cnn(CC(C)NCc2ccc(OCc3cccnc3)cc2)c1 (stereo not given) | 36.7%
18 | Fc1ccc(CN2CCCC3(CCN(Cc4ncc[nH]4)C3)C2)cc1F (stereo not given) | 60.9%
19 | Cc1ncccc1Oc1nccnc1C1CCCN(C(C)C)C1 (stereo not given) | -26.3%
20 | CCn1nc2c(cc1=O)CN(c1ncnc3ccsc13)CC2 | 17.6%
21 | Cc1cccc(CN2CCc3nnc(CN4CCCC4=O)n3CC2)n1 | -48.8%
22 | O=C1N(Cc2ccc(F)c(F)c2)CCCC12CCN(C1CCCC1)C2 (stereo not given) | 68.1%
23 | O=C(C1CC1)N1CCc2ccccc2C12CCNCC2 | -55.8%
24 | Cc1ncc(CN2CCC(CNS(=O)(=O)C3CC3)C2)cn1 (stereo not given) | -131%

Row | Structure (SMILES) | INHIBITION
25 | Cn1cc(S(=O)(=O)NCCc2ccsc2)cn1 | -97%
26 | COc1ccc(CN2C[C@@H]3CN(CCO)C[C@@H]3C2=O)cc1 | 50.3%
27 | Cc1cc(C)cc(C(=O)Nc2cccc(CN3CCCC3C(N)=O)c2)c1 (stereo not given) | -76.3%
28 | CC1N(C)C(=O)COC12CCN(Cc1ccsc1)CC2 (stereo not given) | -52.9%
29 | Cc1cc(C)n(CC2CCCN2C(=O)c2ccc3c(c2)COC3)n1 (stereo not given) | -101%
30 | c1cnc2c(c1)cc([C@H]1CCCO1)n2CCN1CCCC1 | 21.4%
31 | CCc1cc(N[C@@H]2C[C@@H]3CC[C@H]2C3)n2nccc2n1 | -125%
32 | COc1cccc(CCC2CCCN(Cc3ncc[nH]3)C2)c1 (stereo not given) | 22%
33 | CCOCC(=O)NCC1CCN(Cc2ccsc2)CC1 | -90.6%
34 | Cc1cc(-n2cccn2)ccc1CN1C[C@@H](CN(C)C)[C@@H](CO)C1 | 51.7%
35 | CCc1ccc(CN(C)C(=O)c2cnc3c(c2)nc(N)n3CC)nc1 | -20.9%
36 | Cc1cc(NCc2cc3n(n2)CCCN(C(=O)C2CCC2)C3)nc(N)n1 | -79.3%
37 | COc1cccc(C(=O)N2C[C@@H](c3ccccc3)[C@@H]3NCCCC[C@@H]32)c1 | 16.7%
38 | Cc1nnc(N2CC[C@H](OCC3CC3)[C@@H](Cc3ccccc3)C2)s1 | -3.27%
39 | Cn1cccc1C(=O)NCc1ccnc(C2CCCOC2)n1 (stereo not given) | -162%
40 | Cc1cc2c(cc1C)C(NC1CC1)CCCO2 (stereo not given) | -3.02%
41 | COc1ccc(-c2cc(C3CCNCC3)nc(C)n2)cc1 | -57.7%
42 | Cc1cnn(CC2CCCN2Cc2nccn2CC(F)(F)F)c1 (stereo not given) | -0.234%
43 | CN(C)C1Cc2ccccc2N(S(=O)(=O)c2ccccc2C#N)C1 (stereo not given) | 56.6%
44 | Cc1nn(C)cc1CN(C)C(=O)c1ccncc1 | -130%
45 | C=Cn1ncc(CN2C[C@@H]3CCCN3C[C@@H]2Cc2ccccc2)c1C | 25.8%
46 | O=C(CO)N1CCC(F)(F)C2(CCN(c3ccccc3)C2)C1 (stereo not given) | -30.5%
47 | Fc1ccc(C(NCc2nnc(-c3ccco3)o2)C2CCC2)cc1 (stereo not given) | -32.2%
48 | Cc1cc(C[C@@H]2CCC[C@H]2NCc2ccccc2C)on1 | 65.1%

Row | Structure (SMILES) | INHIBITION
49 | O=C(Nc1cccc(Cl)c1)c1nn(C2CCS(=O)(=O)C2)c2c1CCCC2 (stereo not given) | 25.4%
50 | CCN1CCN(S(=O)(=O)c2cc(C)c(C)cc2Br)CC1 | 28.4%
51 | COc1cc(F)ccc1-c1cc(CO)ccn1 | -92%
52 | CN(Cc1ccco1)[C@@H]1CN(Cc2ccco2)[C@@H]2CCCO[C@H]12 | 11.7%
53 | Cc1cc(CNc2ccccc2Cl)no1 | 40.4%
54 | O=C(NCCNc1cncc(Br)c1)c1ccc(O)cc1 | 52.2%
55 | CC(CN1CCCC1=O)NC(=O)c1ccc(C(F)(F)F)[nH]c1=O (stereo not given) | -73.3%
56 | CC(C)c1cc(CN(C)C(=O)C(C)N2CCc3ccccc3C2)no1 (stereo not given) | -28.5%
57 | O[C@H]1CCCC[C@@H]1N1CCN(CCCc2ccc3c(c2)OCO3)CC1 | 28.7%
58 | CSCCN1CCC(NC(=O)c2cccc(C3CCCNC3)c2)CC1 (stereo not given) | -131%
59 | Cc1nc(CN2CCCC(N(C)CCCc3ccccc3)C2)no1 (stereo not given) | -0.463%
60 | COc1cccc(CN2CCC3(CC2)CCN(c2ncc(C)cn2)C3)c1 | -73.3%
61 | CN1CCN(C[C@@H]2OC[C@H]3CN(Cc4cccc(F)c4)CC[C@H]32)CC1 | 19.2%
62 | CCn1cc(CNCC(c2ccc(Cl)cc2)n2cccn2)cn1 (stereo not given) | 60.8%
63 | CCC1(CC)Cc2ccccc2-c2nc(NCCO)[nH]c(=O)c21 | 1.11%
64 | OC(CNCCn1cccn1)c1ccc(Br)cc1 (stereo not given) | -6.84%
65 | COc1ccc(-n2cccn2)c(CN2CCC3(CCCNC3)C2)c1 (stereo not given) | 68.3%
66 | CCCn1ncc(-c2ccnc(NC3CC(C)(C)NC(C)(C)C3)n2)c1C | 67.2%
67 | CC(C)c1cccc(NC(=O)Cn2c(=O)n(C)c(=O)c3sccc32)c1 | -34.2%
68 | Cc1cnn(CC2CCCN2Cc2nccn2C)c1 (stereo not given) | -72.8%
69 | c1cc(N2CCSCC2)ccc1CNc1cncc2nnnn12 | -119%
70 | c1ccc(CN2CCC(NCCc3ccc4c(c3)CCO4)CC2)nc1 | 36%

— ChEMBL document CHEMBL4513216, “Probing the Open Global Health Chemical Diversity Library for Multistage-Active Starting Points for Next-Generation Antimalarials” (ACS Infect Dis, 2020)
